TDP1 cell noCPT: qHTS for Inhibitors of human tyrosyl-DNA phosphodiesterase 1 (TDP1): qHTS in cells in absence of CPT | DT40 Tdp1-/- hTDP1 cells, no CPT, ATP luminescence, 48 h | Potency, µM (series often up to 46.2 µM), without a hit: at the highest dose activity change, negative = growth inhibition, most hits filed as inhibitors | actives 15% (n = 420,000); also: potency is read from the fitted curve at half-maximal effect; % is scaled to controls: 0 for no effect and ±100 for the full control effect; nearly all actives have a fitted effect of over 55% in size
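Readout: luminescence from CellTiter-Glo after 30 min in the dark at RT. Cells: DT40 Tdp1-/- with stable hTDP1, 400/well. Exposure: compounds alone, ≥48 hr, 37 °C.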
TDP1 inh: qHTS Assay for Inhibitors of Tyrosyl-DNA Phosphodiesterase (TDP1); recombinant TDP1, AlphaScreen DNA substrate cleavage; Tyrosyl-DNA phosphodiesterase 1 (Homo sapiens), Q9NUW8; AID 485290, 2010; Potency, µM (titrated, usually from 130 µM), for the others: at the top dose activity change, negative = inhibition, usual class: inhibitors; actives 0.28% (n = 350,000); also: potency is read from the fitted curve at half-maximal effect; % is scaled to controls: 0 for no effect and ±100 for the full control effect; nearly all actives have a fitted effect of over 40% in size
Target sequence (Q9NUW8 whole entry, looked up): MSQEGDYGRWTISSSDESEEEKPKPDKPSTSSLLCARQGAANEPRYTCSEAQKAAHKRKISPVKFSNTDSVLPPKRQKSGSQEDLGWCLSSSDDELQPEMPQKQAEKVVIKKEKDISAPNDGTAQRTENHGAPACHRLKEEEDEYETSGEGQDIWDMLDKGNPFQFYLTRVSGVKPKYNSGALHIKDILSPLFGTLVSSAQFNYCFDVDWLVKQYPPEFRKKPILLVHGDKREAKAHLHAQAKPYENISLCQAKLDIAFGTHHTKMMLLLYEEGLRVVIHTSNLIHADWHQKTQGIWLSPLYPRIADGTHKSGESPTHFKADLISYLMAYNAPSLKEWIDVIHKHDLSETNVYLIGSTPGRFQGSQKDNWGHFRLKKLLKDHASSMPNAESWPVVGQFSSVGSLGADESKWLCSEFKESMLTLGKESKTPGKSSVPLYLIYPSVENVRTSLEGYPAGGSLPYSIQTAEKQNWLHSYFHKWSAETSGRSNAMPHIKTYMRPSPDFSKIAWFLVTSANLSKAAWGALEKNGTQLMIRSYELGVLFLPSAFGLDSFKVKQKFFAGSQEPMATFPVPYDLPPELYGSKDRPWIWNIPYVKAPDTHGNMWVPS
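Enzyme-compound mixtures sat 15 min at room temperature, followed by a 5 min reaction with 15 nM final substrate and 10 min with AlphaScreen beads. Recombinant human Tdp1 was used at 1 nM final.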
DT40 TDP1 CPT: qHTS for Inhibitors of human tyrosyl-DNA phosphodiesterase 1 (TDP1): qHTS in cells in presence of CPT; chicken DT40 Tdp1-/-;hTDP1 cells + 20 nM CPT, ATP luminescence, 48 h; AID 686979, 2013; Potency, µM (highest dose often 46.2 µM), for the others: at the highest dose activity change, negative = growth inhibition, usual class: inhibitors; actives 12% (n = 420,000); also: potency is read from the fitted curve at half-maximal effect; % is scaled to controls: 0 for no effect and ±100 for the full control effect; nearly all actives have a fitted effect of over 55% in size
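Chicken DT40 Tdp1-/- cells stably complemented with human TDP1 were seeded at 400 cells/well in medium containing 20 nM camptothecin, exposed to pin-transferred compounds, and grown at 37 °C for at least 48 hr. Viability was read as ATP luminescence.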
TGFb SMAD3 inh: qHTS for Inhibitors of TGF-b. AID 588855, 2011. Potency, µM (doses to about 46.1 µM), inactives show at the highest dose activity, negative = inhibition, most hits filed as inhibitors. actives 1.2% (n = 410,000). HepG2 CAGA-GFP TGF-b/SMAD3 reporter, GFP fluorescence, 18 h; TGF-beta stimulated, 500 pg/mL final; also: potency is read from the fitted curve at half-maximal effect; % is scaled to controls: 0 for no effect and ±100 for the full control effect; nearly all actives have a fitted effect of over 65% in size
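Per well, imaged GFP fluorescence of HEPG2 CAGA-GFP cells gives the signal; cells get compound, then TGF-beta (500 pg/mL final), 18 h at 37 degrees C; %Activity versus -TGF-beta and +DMSO controls.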
HepG2 viability: qHTS for Inhibitors of TGF-b: Cytotox Counterscreen; actives 0.76% (n = 410,000); HepG2 CAGA-GFP viability, ATP luminescence, 18 h; AID 588856, 2011; Potency, µM (highest dose often 46.1 µM), for inactives: at the top dose activity change, negative = cytotoxicity, usual class: cytotoxic; also: potency is read from the fitted curve at half-maximal effect
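HepG2 CAGA-GFP cells (1000/well, DMEM with 1% FBS) received compound, then TGF-beta at 500 pg/mL final, and were incubated 18 hours at 37 degrees C. Viability was read by CellTiter-Glo luminescence. Media-only wells were set as complete cell-killing and DMSO as no toxicity.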
IL-1B inflam inh: qHTS for Inhibitors of Inflammasome Signaling: IL-1-beta AlphaLISA Primary Screen; activity change, % at 57.5 µM; THP-1 LPS/ATP IL-1B secretion, AlphaLISA, 16 h; hits give low values; actives 4.7% (n = 360,000); in the data active = activity change below about -50%; inconclusive = mostly about -30% to -49%; also: % is scaled to controls: 0 for no effect and ±100 for the full control effect
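THP-1 cells pretreated 1 hr with compounds (up to 57.5 uM final), then stimulated with LPS (250 ng/mL final) plus ATP (1.25 mM final); secreted IL-1B measured by AlphaLISA after 16 hr, decreased signal indicating inhibition.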
Active calls of the source: *; u = inconclusive; x = no result given; [ ] = another dose, or the depositor's remark. Rows were chosen to be rich in hits. Some 18% of all compounds tested hit in one or more screens of this group. Unless noted, calls follow the shape of the dose curve; as a rule, active = well fitted curve in the direction sought with a large enough effect; inconclusive = small, poorly fitted or top-dose-only effect, or another doubt; inactive = no such curve, though single readings can be large; an effect the other way counts as inactive or inconclusive.

SMILES	TDP1 cell noCPT	TDP1 inh	DT40 TDP1 CPT	TGFb SMAD3 inh	HepG2 viability	IL-1B inflam inh
COc1ccccc1N1CCN(CCCCCCOc2ccc(F)cc2)CC1	21µM*	0%	23µM*	u	-60%	-23
COc1ccc(C(c2nnnn2C(C)(C)C)N2CCN(C/C=C/c3ccccc3)CC2)cc1 (stereo not drawn)	u	x	u	u	-24%	-16
Cc1c(C(=O)Nc2c(C)n(C)n(-c3ccccc3)c2=O)oc2ccc(Cl)cc12	u	5%	u	0%	-20%	0
Cc1ccc(C)c(S(=O)(=O)Nc2ccc3oc(C)c(C(=O)O)c3c2)c1	1%	x	3%	0%	9%	25
Cc1ccc(CNC(=O)Cn2c(SCC(=O)Nc3ccc(F)cc3)nc3ccccc32)cc1	u	1%	u	u	7.1µM*	x
CCOc1ccc(N(CC(=O)NCc2ccccc2C)S(C)(=O)=O)cc1	-6%	0%	-13%	-4%	-25%	-20
CCCn1c(=O)c2sccc2n2c(CCCC(=O)Nc3ccc(Oc4ccc(Cl)cc4)cc3)nnc12	16µM*	9%	16µM*	u	-29%	x
N=C(N)c1ccc(N=Nc2c(O)ccc3c2[nH]c2ccccc23)cc1	7.3µM*	x	21µM*	u	-99%	-97*
Cc1cc(C)cc(OCC(=O)N2N=C(C(F)(F)F)CC2(O)C(C)(C)C)c1 (stereo not drawn)	u	0%	u	u	18µM*	2
CCc1nnc(NC(=O)CCC(=O)N2CCN(Cc3ccc(F)cc3)CC2)s1	-4%	0%	-26%	0%	-1%	22
COc1cc2c(cc1OC)n(Cc1ccc([N+](=O)[O-])cc1)c(=O)n1nc(-c3ccccc3)nc21	u	5%	u	-2%	-22%	x
CCCCCCNC(=O)O[C@H]1Cn2c(=O)ccc(=O)n2[C@@H]2CN(S(=O)(=O)c3ccc(C)cc3)C[C@]12O	3.7µM*	x	4.6µM*	u	-108%	-106*
Cc1ccc2nc(COc3ccccc3NC(=O)COc3ccc(F)cc3)cc(=O)n2c1	-13%	3%	0%	15%	3%	x
Clc1ccc(-c2csc(=Nc3ccccc3)n2Cc2ccc3c(c2)OCO3)cc1	10µM*	-10%	21µM*	-3%	-18%	x
O=C(CCNC(=O)c1ccccc1Cl)Nc1nc(-c2ccc3ccccc3c2)cs1	u	3%	u	u	-32%	u
C[C@H](O)[C@@H]1C(=O)N2CCc3c([nH]c4ccccc34)[C@@H]2C[C@@H]1N(C)C(=O)Nc1cc(Cl)cc(Cl)c1	u	x	29µM*	u	-12%	u
COC(=O)c1ccccc1NC(=O)CN(c1ccccc1)S(=O)(=O)N(C)C	-11%	x	-16%	-5%	-15%	-2
Oc1ccccc1-c1nc2c3ccccc3c3ccccc3c2[nH]1	18µM*	-5%	21µM*	16µM*	-38%	29
CN(C)c1ccc(-c2ccnc3c2CC(C)(C(=O)NCc2ccncc2)O3)cc1 (stereo not drawn)	u	x	u	-5%	-20%	3
COc1ccc(NC(=S)NNc2ccc([N+](=O)[O-])cc2S(=O)(=O)Nc2ccc(C)cc2C)cc1	u	13%	-22%	u	-31%	-84*
Cc1ccc(S(=O)(=O)N2CCCN(c3nc(-c4cccs4)nc4ccccc34)CC2)cc1	u	x	13µM*	u	-36%	x
CCC1CCc2sc(C(=O)NNC(=S)NCC3CCCO3)cc2C1 (stereo not drawn)	u	-1%	u	-26%	-10%	22
Cn1c(/C(C#N)=C/c2ccc(-c3ccc(S(N)(=O)=O)cc3)o2)nc2ccccc21	15µM*	5%	13µM*	-19%	-28%	123
CC1(C(=O)NS(=O)(=O)C2CC2)CCCN(C(=O)c2cccc(C(F)(F)F)c2)C1 (stereo not drawn)	4.1µM*	x	u	23%	1%	40
CCOC(=O)C1(C)CCN1C(=O)c1ccc(N(C)C)cc1 (stereo not drawn)	-11%	x	-13%	0%	-2%	0
SMILES	TDP1 cell noCPT	TDP1 inh	DT40 TDP1 CPT	TGFb SMAD3 inh	HepG2 viability	IL-1B inflam inh
CSc1ncc2c(n1)-c1ccccc1N(Cc1ccc(Cl)cc1)S2(=O)=O	-9%	3%	-8%	0%	4%	x
COC(=O)[C@H](C)[C@H](CC(C)C)NC(=O)[C@H](C)[C@H](CC(C)C)NC(=O)c1ccccn1	x	7%	x	-20%	4%	x
NS(=O)(=O)c1ccc(NC(=S)N2CCC(Cc3ccccc3)CC2)cc1	u	x	11%	-20%	-16%	-62*
O=[N+]([O-])c1ccc2nc(-c3ccncc3)[nH]c2c1	u	-1%	u	-14%	-23%	51
COc1ccc(COC(=O)c2sc3nc4n(c(=O)c3c2C)CCC4)cc1	u	-2%	-2%	17%	11%	29
Cc1sc(NC(=O)Cc2ccc3c(c2)OCO3)nc1-c1ccc2c(c1)CCN2C(=O)c1ccccc1F	8.2µM*	8%	18µM*	-13%	-8%	u
CC(=O)Nc1ccc(NC(=O)COC(=O)/C(=C/c2ccccc2)n2nnnc2C)cc1	13µM*	0%	12µM*	u	-66%	-76*
COC(=O)c1ccc(NS(=O)(=O)c2cccc3cccnc23)cc1	-25%	5%	-6%	-14%	12%	3
COc1ccc2c(c1)OC(C)CN(CCNC(=O)c1csc(-c3cccs3)n1)C2 (stereo not drawn)	-14%	x	-6%[9.04 µM]	x	x	x
COc1ccc(C(=O)N2CCOCC2c2cc(C(=O)NCc3ccccc3)no2)cc1 (stereo not drawn)	-8%	x	-6%	-4%	-10%	8
COc1ccc([C@H]2CN(c3ccc(OC)cc3)C(=O)[C@@H]2CC(=O)Nc2ccc(Br)cc2)cc1	u	x	u	23%	-41%	-23
Cc1[nH]c2ccccc2c1C(=O)C(=O)N1CCN(c2cccc(Cl)c2)CC1	u	6%	u	u	-12%	43
O=c1cc(C(F)(F)F)nc(SC/C=C/c2ccccc2)[nH]1	-24%	5%	-7%	14µM*	-33%	41
CN(C)c1ccc(C(=O)Nc2cccc(-c3nc4cccnc4s3)c2)cc1	10µM*	9%	5.8µM*	-3%	-19%	x
CCOc1ccc(NS(=O)(=O)c2ccc(C(=O)NCC(c3ccc(OC)cc3)N3CCCC3)cc2)cc1 (stereo not drawn)	13µM*	2%	u	u	-42%	0
